In the supplement of paper PMC7156485 one finds cell number data, which are given here for 13 compounds.

SMILES strings stand for the structures. Several values for one entry are separate records, joined by “and”; a condition that tells them apart may be missing. Identical values can stand only once. Counter-ions that a name gives are not always drawn. ± gives the standard deviation of the averaged measurements.
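Further: TDF denotes transformed human dermal fibroblasts of mesenchymal origin.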

For the first assay, the system named is HCC1569. The assay is described as follows: cell number relative to DMSO (% of DMSO); higher = more cells (less growth inhibition / toxicity). To be noted: concentration: 10 µM; 24 h. The essentials:
(§1)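 Six fields per well were imaged at ×10 after the cells were fixed in 3.7% formaldehyde and stained with a rabbit anti-H1.0 antibody, an AlexaFluor 647 secondary and DAPI. The HCC1569 and TDF cells had been plated at 800 per well in 384-well plates (RPMI, 10% FBS) and treated in triplicate with compounds at 10 µM for 24 h at 37 °C. The values are the median of replicates of H1.0 nuclear intensity or cell number, as percent of the plate control. Smoothing for positional effects was applied to HCC1569 data.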
`C=C(C)C1Cc2c(ccc3c2OC2COc4cc(OC)c(OC)cc4C2C3=O)O1` (stereo not drawn) [Rotenone]: the cell number is 59.7 ± 1.6.

Turning to `CC(C)Oc1cccnc1N(C)C1CCN(Cc2ccc(I)cc2)CC1` [RBI-257 maleate], the cell number is 100. Same read-out and setting: under `Clc1cnc(Oc2ccc(Oc3ncc(Cl)cc3Cl)cc2)c(Cl)c1` stands 100; under `NC(=O)COc1c(F)cc(SCCNS(=O)(=O)c2ccccc2)cc1F`, 106.

In the next assay the test system is TDF. Described as above. The following applies: concentration: 10 µM; 24 h. The procedure, abridged:
as §1
Regarding `CCCN1CCCC2Cc3nc(N)ncc3CC21.Cl.Cl` (stereo not drawn) [Quinelorane dihydrochloride], the cell number was found to be 113. On the same count and under the same terms, under `CC(=O)c1c(O)c(C)c(O)c(Cc2c(O)c3c(c(C(=O)C=Cc4ccccc4)c2O)OC(C)(C)C=C3)c1O` [Rottlerin] stands 77.9 ± 6.9; under `CCCCCCCCCCCCCCCC(=O)OCC(COP(=O)([O-])OCC[N+](C)(C)C)OC(C)=O` (stereo not drawn), 102; under `CC(O)=C(C#N)C(=O)Nc1cc(Br)ccc1Br`, 99.5 and 103. The same measure, in the same setting: with `COc1ccc(Cc2nccc3cc(OC)c(OC)cc23)cc1OC.Cl` [Papaverine hydrochloride] the figure was 77.7 ± 7.8; with `C=CCc1cc(OC)c2c(c1)OCO2` [Myristicin], 103; with `COc1ccccc1N1CCNCC1.Cl` [1-(2-Methoxyphenyl)piperazine hydrochloride], 113.

In turn, `CC(=O)C1=C(O)C2C3c4c[nH]c5cccc(c45)CC3C(C)(C)N2C1=O` (stereo not drawn) [Cyclopiazonic acid] displayed a cell number of 90.8. Same read-out and setting: under `NC(CCCCCP(=O)(O)O)C(=O)O` (stereo not drawn) [D(-)-2-Amino-7-phosphonoheptanoic acid] stands 95.2.
